# HCV inhibitor: qHTS Assay for Inhibitors of Hepatitis C Virus (HCV); AID 651820, 2012; 340,000 tested, 3.4% active; Potency, µM (series often up to 41.8 µM), usual class: inhibitors; Huh7.5.1 HCVcc-Cre infection, luciferase reporter, 44 h; active = well fitted inhibition curve with a large enough effect; inconclusive = small, poorly fitted or top-dose-only effect, or another doubt; inactive = no such curve, though single readings can be large or run the other way
#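 Cells (1,000/well) were plated 4 h before compound, then infected with HCVcc-Cre virus (~0.5 moi). After 44 h further culture, infection was read as luciferase luminescence following a 15 min substrate incubation at room temperature.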
# FMDV antiviral: High Throughput Screening for Foot and Mouth Disease Virus Antivirals | FMDV antiviral cell-based qHTS | Potency, µM (top dose mostly 57.9 µM), usual class: inhibitors | 410,000 tested, 1.2% active | AID 1159524, 2015; calls by dose curve; tested in HEK293T cells; also: read-out not given here; nearly all actives have a fitted effect of over 45% in size
# Vaccinia mCherry: qHTS for Stage-Specific Inhibitors of Vaccinia Orthopoxvirus: mCherry Reporter Primary qHTS; 310,000 tested, 0.63% active; Potency, µM (top dose mostly 36.5 µM), usual class: inhibitors; AID 720579, 2013; Vaccinia virus mCherry reporter infection, fluorescence; calls by dose curve; tested in A549 cells; also: nearly all actives have a fitted effect of over 35% in size
# HCMV inh: qHTS Assay for inhibitors of the human cytomegalovirus (HCMV). HFF cells, HCMV-luciferase reporter, 72 h; hits give low values. activity change, negative = inhibition, % at 57.5 µM. 410,000 tested, 4.5% active; in the data active = activity change below about -60%; inconclusive = no clear call, values can overlap the other calls; inactive = above about -39%
#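 Two-dose cell screen: HFF monolayers treated with compounds and infected with luciferase-expressing HCMV at 1 PFU/cell, 72 h at 37C, then lysed for luciferase measurement.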
# Vaccinia Venus: qHTS for Stage-Specific Inhibitors of Vaccinia Orthopoxvirus: Venus Reporter Primary qHTS; AID 720580, 2013; 330,000 tested, 0.46% active; Potency, µM (series often up to 36.5 µM), usual class: inhibitors; Vaccinia virus Venus reporter expression, fluorescence; calls by dose curve; tested in A549 cells; also: nearly all actives have a fitted effect of over 30% in size
# A number is an active result; . = inactive; ? = inconclusive; / = no result shown; ! = not confirmed by another sample; [ ] = another dose, or the depositor's remark. In the library only some 7.3% were active in any assay of this set; here they are far more common.
SMILES,HCV inhibitor,FMDV antiviral,Vaccinia mCherry,HCMV inh,Vaccinia Venus
CCOC(=O)Cc1ccc(NC(=O)c2cccc([N+](=O)[O-])c2)cc1,.,.,.,-60.3,.
CC1CCN(C(=O)c2ccccc2SCC(=O)NCC2CCCCC2)CC1,.,.,.,.,.
Cc1nnc(N2CCC(C(=O)NCCc3ccccc3Cl)CC2)c2nn(-c3ccccc3)c(C)c12,/,.,28µM,-91,?
CCc1ccc(NC(=O)CSc2nc(C)c(C(=O)Nc3ccccc3)c(-c3ccc(OC)c(OC)c3)c2C#N)cc1,/,.,.,.,.
NC(N)=NN=C(c1ccc(F)cc1)c1ccc(C(F)(F)F)cc1,?,.,?,-77,13µM
NC(=O)CC(NC(=O)Cc1ccc(Br)cc1)c1ccc(NCc2ccc(F)cc2)c([N+](=O)[O-])c1 (stereo not drawn),11µM,.,.,.,.
Cc1ccc(-c2csc3ncnc(Oc4ccc5c(C)cc(=O)oc5c4)c23)cc1,?,?,.,?,.
COC(=O)C1=C(c2ccccc2OCc2ccccc2)C[C@@H]2CC[C@H]1N2C(=O)NCc1ccc(C(F)(F)F)cc1,10µM,.,.,.,?
O=C(CSC1=NCCS1)Nc1nc2c(s1)CCCC2,?,.,/,-73,/
Cc1cc(C)cc(NC(=O)COc2ccc(C(=S)N3CCOCC3)cc2)c1,?,.,.,-62.1,.
Cc1cc(Cl)c2oc(C(=O)N(C)CCc3cnn(C)c3)c(C)c2c1,?,.,.,.,.
CC(C)N(CCC(=O)c1ccc2ccccc2c1)Cc1ccccc1,.,.,?,-77.2,?
CCOC(=O)N1CCN(C(=O)C2CCCN(S(=O)(=O)c3ccc(OCC)cc3)C2)CC1 (stereo not drawn),?,.,.,?,.
Cc1onc(C(=O)Nc2cccc(C(F)(F)F)c2)c1[N+](=O)[O-],.,.,/,.,/
Cc1ccc(N2CCN(C(=O)c3ccccc3)CC2)c(C)c1,.,.,.,.,.
Cc1cccc(NC(=O)c2cccc([N+](=O)[O-])c2O)c1C,?,.,.,?,.
Cn1c(=O)c2c(nc(Sc3ncccn3)n2Cc2ccc(Cl)cc2)n(C)c1=O,25µM,?,.,-61,.
CC(=O)N[C@@H](C)c1nc2ccccc2n1CCCN1CCN(c2nc(-c3ccc(C)cc3)cs2)CC1,3.55µM,.,?,-67.5,?
CCOC(=O)/C(=C\Nc1ccc(OCc2ccccc2)cc1)NC(=O)c1ccccc1,/,/,/,.,/
COc1ccc(N2C(=O)CC(Sc3nnnn3-c3ccc(F)cc3)C2=O)cc1 (stereo not drawn),?,.,.,.,.
Cc1sc2ncnc(N3CCC(C(=O)N(C)CC(=O)Nc4ccc(Cl)c(C(F)(F)F)c4)CC3)c2c1C,8.9µM,?,10µM,?,?
COc1ccc(CCC(=O)Nc2ccc(Cl)c(S(=O)(=O)N3CCCC3)c2)cc1,5.6µM,.,.,-103,.
CCN(CC)c1cc(C)c2cc(NC(=O)c3cccc(F)c3)ccc2n1,/,.,.,?,.
COC(=O)C1=C(c2cccc(OCc3ccccc3)c2)C[C@@H]2CC[C@H]1N2C(=O)NCc1ccc(F)cc1,?,.,.,.,?
Cn1c(N)c(C(=O)COC(=O)c2ccccc2C(=O)c2ccc(Cl)cc2)c(=O)n(C)c1=O,?,.,.,.,.
SMILES,HCV inhibitor,FMDV antiviral,Vaccinia mCherry,HCMV inh,Vaccinia Venus
CCN(CC(O)COc1ccc(OCC(O)CN(CC)C2CCCCC2)cc1)C1CCCCC1 (stereo not drawn),5.01µM,.,?,.,.
Cc1cc(F)ccc1NC(=O)Cn1cc(S(=O)(=O)NC(C)C)c(S(=O)(=O)NC(C)C)c1,/,.,.,.,.
O=C(c1ccc2c(c1)OCO2)C1CCCN(Cc2ccc(OC(F)F)cc2)C1 (stereo not drawn),12.6µM,?,/,.,/
COC(=O)c1cccc(N2C(=O)C[C@](Sc3ccc(OC)cc3)(C(=O)N3CCN(c4ncccn4)CC3)[C@H]2c2ccc(OC)cc2)c1,/,/,/,.,/
Cc1oncc1C(=O)Nc1ccc2ccccc2c1,.,.,/,.,/
CN(C(=O)c1sc2nc(N3CCOCC3)c3c(c2c1N)CCCC3)c1ccccc1,11.2µM,?,.,?,.
O=C(C[N+]12CN3CN(CN(C3)C1)C2)c1ccc(-c2ccccc2)cc1,/,/,.,/,.
O=C(NC1CCC1)O[C@H]1CC[C@@]23CCCN2C(=O)CCC[C@H]3[C@H]1Cc1ccccc1,/,/,/,.,/
CCCn1c(=O)c(C(=O)NCc2ccccc2OC)c(O)c2ccccc21,.,.,/,.,/
COc1cc2cc(CN(CCc3ccccc3C)C(=S)NCCCN3CCOCC3)c(=O)[nH]c2cc1OC,?,.,/,-64,/
CO/N=C/c1ccc(Sc2ccc(C)cc2)c([N+](=O)[O-])c1,?,.,/,.,.
CC(=O)Nc1ccc(S(=O)(=O)NNc2ccc([N+](=O)[O-])cc2)cc1,.,.,/,.,/
O=C1c2ccccc2C(=O)N1c1cccc(N2C(=O)c3ccccc3C2=O)n1,/,/,.,/,.
CC(=O)c1cccc(NS(=O)(=O)c2ccc(N/C=C\C(=O)c3ccc(F)cc3)cc2)c1,11.2µM,?,/,?,?
COC(=O)C1=C(c2ccccc2OCc2ccccc2)C[C@@H]2CC[C@H]1N2C(=O)NC1CCN(Cc2ccccc2)CC1,?,.,?,.,?
O=C(N/N=C/c1ccccc1O)NC12CC3CC(CC(C3)C1)C2,.,.,?,.,.
Cc1ccc(N2CC(NC(=O)/C=C\c3ccc4c(c3)OCO4)CC2=O)cc1C (stereo not drawn),/,.,.[7.34 µM],.,.[7.34 µM]
Cc1cc(=O)c2cc(Cl)ccc2[nH]1,.[8.37 µM],.,.,-63.4,.
COC(=O)C1=C(c2cccc(C#N)c2)C[C@@H]2CC[C@H]1N2C(=O)NCc1cc(C)oc1C(F)(F)F,?,.,.,-71,.
CCCOc1ccc(N2C(=O)CC(NCc3cccs3)C2=O)cc1 (stereo not drawn),.,.,/,.,11µM
Cc1cc(Br)cn2c(Cc3ccsc3)c(-c3ccco3)nc12,/,35µM,.,.,.
O=C(NNC(=O)c1cccnc1SCc1cccc([N+](=O)[O-])c1)c1ccc(F)cc1,?,.,.,-91.6,.
CNC(=O)c1ccc(CN(C)C(=O)/C=C/c2ccc(S(=O)(=O)N3CCCCCC3)cc2)cc1,/,?,.,-84,.
OCC[C@@H]1C[C@@H](O)[C@H](O)[C@]2(CCc3ccccc3CO2)O1,.,.,.,.,.
Cc1ccc(-c2csc(N3CCN(CCCn4c(-c5ccncc5)nc5ccccc54)CC3)n2)cc1,?,?,10µM,?,?
SMILES,HCV inhibitor,FMDV antiviral,Vaccinia mCherry,HCMV inh,Vaccinia Venus
Cc1ccc(C)c(OCCC(=O)Nc2ccc3c(c2)OCO3)c1,?,.,.,.,.
COc1c(C2=CC(=O)N(C)C2=O)c2c(n1C)C(=O)c1ccccc1C2=O,/,.,/,/,/
O=C(c1ccc(F)cc1F)N1CCCc2ccccc21,.,.,/,.,/
C[C@H](CO)N1C[C@H](C)[C@@H](CN(C)C(=O)c2ccc3c(c2)OCO3)Oc2cc(/C=C/c3ccccc3)ccc2S1(=O)=O,/,.,.,-62,?
CC(CCc1ccccc1)NC(=O)Cn1cccc1C(=O)c1ccccc1 (stereo not drawn),.,.,.,?,.
Cc1ccc(-n2c(-c3ccccc3)c[nH]c2=S)cc1,?,?,.,-74.0,.
